Several values for one entry are separate records, joined by “and”; a condition that tells them apart may be missing. Identical values can stand only once. About 79,000 compounds went through this panel and 15% of them were active in at least one assay; those are over-represented in the sample as a whole. A structure can be active in one record and inactive in another. Activity calls are given as the source filed them. No stated cut-off is given here; in the data, active means growth inhibition above about 70%; inactive means the rest.
Key:
[1] = NCI Yeast Anticancer Drug Screen. Data for the rad50 strain (AID 155);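 further: 0% = growth of vehicle-only cultures of the same strain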; conditions: S. cerevisiae rad50 strain growth inhibition, stronger effect = higher value
In short: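 Yeast carrying a defined DNA repair defect were exposed to test compounds, and growth was compared with vehicle-treated controls to give percent inhibition.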

[2] = NCI Yeast Anticancer Drug Screen. Data for the mec2-1 strain (AID 157); conditions: S. cerevisiae mec2-1 strain, stronger effect = higher value
In short: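 Mutant yeast (mec2-1) grown with compound; growth inhibition relative to vehicle control reported.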

[3] = NCI Yeast Anticancer Drug Screen. Data for the sgs1 mgt1 strain (AID 161);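 further: 0% = growth of cultures given vehicle only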; conditions: S. cerevisiae sgs1 mgt1 strain, stronger effect = higher value
In short: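 Percent growth inhibition was derived by comparing compound-exposed mutant yeast with vehicle-exposed cultures. The strain carries alterations in DNA damage repair.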

[4] = NCI Yeast Anticancer Drug Screen. Data for the cln2 rad14 strain (AID 165);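 further: 0% = growth equal to vehicle treated cultures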; conditions: S. cerevisiae cln2 rad14 strain, stronger effect = higher value
In short: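 Readout is yeast growth inhibition versus vehicle-treated controls, using a strain with cln2 and rad14 alterations exposed to compound.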

[5] = NCI Yeast Anticancer Drug Screen. Data for the bub3 strain (AID 167); conditions: S. cerevisiae bub3 mutant strain, stronger effect = higher value
In short: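 Compounds were applied to a genetically altered yeast strain carrying a cell-cycle control defect. Growth inhibition was scored against vehicle-treated controls.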

[6] = NCI Yeast Anticancer Drug Screen. Data for the mlh1 rad18 strain (AID 175); conditions: S. cerevisiae mlh1 rad18 strain growth inhibition, stronger effect = higher value
In short: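 Genetically defined yeast (DNA repair-deficient) exposed to compounds; growth inhibition determined relative to vehicle.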

[7] = at 5.0 µM (retest, dose inferred, filed as 0.5)
[8] = at 50.0 µM (retest, dose inferred, filed as 5.0)

Structure (SMILES) | growth inhibition [1, 7] | growth inhibition [1, 8] | growth inhibition ([1]; at 50.0 µM) | growth inhibition [2, 7] | growth inhibition [2, 8] | growth inhibition ([2]; at 50.0 µM) | growth inhibition [3, 7] | growth inhibition [3, 8] | growth inhibition ([3]; at 50.0 µM) | growth inhibition [4, 7] | growth inhibition [4, 8] | growth inhibition ([4]; at 50.0 µM) | growth inhibition [5, 7] | growth inhibition [5, 8] | growth inhibition ([5]; at 50.0 µM) | growth inhibition [6, 7] | growth inhibition [6, 8] | growth inhibition ([6]; at 50.0 µM)
CC(NNC(=S)N1CCN(c2ccccn2)CC1)c1nccc2ccccc12 (configuration not stated) | 26% (inactive) | 98% (active) | 69.1% (inactive) | 51% (inactive) | 98% (active) | 22.1% (inactive) | 58% (inactive) | 99% (active) | 1.8% (inactive) | 63% (inactive) | 98% (active) | 8.35% (inactive) | 83% (active) | 99% (active) | 6.2% (inactive) | 49% (inactive) | 98% (active) | –
CCCCCCCCCCNC1CC(OC2CC(O)(C(O)CO)Cc3c(O)c4c(c(O)c32)C(=O)c2c(OC)cccc2C4=O)OC(C)C1O (configuration not stated) | 96% (active) | 97% (active) | 85.8% (active) | 99% (active) | 98% (active) | 89.7% (active) | 95% (active) | 98% (active) | 90.2% (active) | 80% (active) | 96% (active) | 88.2% (active) | 49% (inactive) | 97% (active) | 87.8% (active) | 99% (active) | 96% (active) | –
Cc1nc2c(nc1C)C(=O)c1ccccc1C2=O | 19% (inactive) | 98% (active) | 85.9% (active) | 14% (inactive) | 99% (active) | 82.4% (active) | 22% (inactive) | 97% (active) | 71.4% (active) | 11% (inactive) | 91% (active) | 31.9% (inactive) | 30% (inactive) | 99% (active) | 67.3% (inactive) | 27% (inactive) | 99% (active) | –
CN1C(c2ccccc2)CC(=NOCc2ccccc2)CC1c1ccccc1 (configuration not stated) | 83% (active) | 96% (active) | 78.5% (active) | 94% (active) | 97% (active) | 83.8% (active) | 76% (active) | 97% (active) | 88.8% (active) | 65% (inactive) | 97% (active) | 86.6% (active) | 78% (active) | 96% (active) | 84% (active) | 94% (active) | 96% (active) | –
COc1cc2c(c(OC)c1OC)-c1ccc(SC)c(=O)cc1C(NC(=O)c1ccccc1)CC2 (configuration not stated) | -9% (inactive) | 65% (inactive) | 79.8% (active) | -20% (inactive) | 61% (inactive) | 86.9% (active) | 5% (inactive) | 81% (active) | 83.5% (active) | 11% (inactive) | 48% (inactive) | 52.9% (inactive) | -29% (inactive) | 63% (inactive) | 78.5% (active) | -6% (inactive) | 70% (active) | –
C/C(N=NC(=S)N1CCCCCC1)=C1\C=CC=CN1O | 17% (inactive) | 38% (inactive) | 72.9% (active) | 12% (inactive) | 31% (inactive) | 74.2% (active) | 14% (inactive) | 27% (inactive) | 68.4% (inactive) | 19% (inactive) | 31% (inactive) | 30.6% (inactive) | 21% (inactive) | 33% (inactive) | 69% (inactive) | 24% (inactive) | 44% (inactive) | –
Clc1nc(Cl)c(Cl)c(Cl)n1 | 29% (inactive) | 98% (active) | 64% (inactive) | 23% (inactive) | 100% (active) | 72.5% (active) | 5% (inactive) | 98% (active) | 8.65% (inactive) | 11% (inactive) | 92% (active) | 13.1% (inactive) | 23% (inactive) | 99% (active) | 33% (inactive) | 39% (inactive) | 98% (active) | –
CCN1CCC(O)(c2ccc(Oc3ccccc3)cc2)C(C(=O)c2ccc(Oc3ccccc3)cc2)C1 (configuration not stated) | 25% (inactive) | 19% (inactive) | 32.9% (inactive) | -10% (inactive) | -8% (inactive) | 22.5% (inactive) | 23% (inactive) | 28% (inactive) | -21.9% (inactive) | 18% (inactive) | 35% (inactive) | 0.95% (inactive) | 14% (inactive) | 38% (inactive) | -23.9% (inactive) | 18% (inactive) | 40% (inactive) | –
CN(C)C(=S)SC(=S)N(C)C | 97% (active) and 96% (active) | 99% (active) and 98% (active) | 97.3% (active) and 99% (active) | 98% (active) and 94% (active) | 99% (active) | 98.8% (active) and 98.5% (active) | 97% (active) and 94% (active) | 99% (active) | 99.2% (active) | 97% (active) and 50% (inactive) | 97% (active) | 87% (active) and 97.2% (active) | 99% (active) and 88% (active) | 99% (active) and 98% (active) | 98.5% (active) and 99.2% (active) | 99% (active) and 96% (active) | 99% (active) | 98% (active) and 98.8% (active)
Oc1ccc(C(O)(c2ccccc2)c2ccccc2)cc1 | 45% (inactive) and 42% (inactive) | 57% (inactive) and 91% (active) | 88.8% (active) and 71.1% (active) | 51% (inactive) and 25% (inactive) | 59% (inactive) and 89% (active) | 91.2% (active) and 89.2% (active) | -30% (inactive) and 35% (inactive) | 30% (inactive) and 89% (active) | 92% (active) and 48.6% (inactive) | 45% (inactive) and 29% (inactive) | 63% (inactive) and 90% (active) | 89.9% (active) and 65.8% (inactive) | 21% (inactive) and 36% (inactive) | 48% (inactive) and 94% (active) | 90.2% (active) and 59.2% (inactive) | 40% (inactive) and 45% (inactive) | 60% (inactive) and 95% (active) | 88.5% (active) and 69.3% (inactive)
O=[N+]([O-])c1ccc2ccccc2c1O | 2% (inactive) | 94% (active) | 96.7% (active) | 8% (inactive) | 97% (active) | 97.7% (active) | 5% (inactive) | 97% (active) | 95.7% (active) | 3% (inactive) | 98% (active) | 97.4% (active) | -3% (inactive) | 93% (active) | 95.5% (active) | 3% (inactive) | 97% (active) | 98.5% (active)
CCSSc1ccccc1C(=O)NC(CC)CO (configuration not stated) | 1% (inactive) | 59% (inactive) | 73.5% (active) | 15% (inactive) | 69% (inactive) | 20.8% (inactive) | 20% (inactive) | 71% (active) | 94.3% (active) | 0% (inactive) | 12% (inactive) | 19.4% (inactive) | -10% (inactive) | 62% (inactive) | 65.5% (inactive) | 3% (inactive) | 73% (active) | 65.5% (inactive)
COc1cc(NCCCCCCC2CCCCN2)c2ncccc2c1 (configuration not stated) | 0% (inactive) and 4% (inactive) | 81% (active) and 71% (active) | 50.5% (inactive) and 85.7% (active) | -1% (inactive) | 47% (inactive) and 23% (inactive) | 49.2% (inactive) and 45.4% (inactive) | -7% (inactive) and 0% (inactive) | 71% (active) and 81% (active) | 40.6% (inactive) and 88% (active) | 5% (inactive) and 3% (inactive) | 27% (inactive) and 61% (inactive) | 14.1% (inactive) and 11.3% (inactive) | 1% (inactive) and 4% (inactive) | 54% (inactive) and 37% (inactive) | 53.4% (inactive) and 71.5% (active) | 3% (inactive) and 2% (inactive) | 89% (active) and 78% (active) | 61% (inactive) and 94.5% (active)
CCOC(=O)[C@H]1Nc2ccc([N+](=O)[O-])cc2C2c3ccccc3CC21 (some centres not stated) | 32% (inactive) | 91% (active) | 80.3% (active) | -11% (inactive) | 48% (inactive) | 87.8% (active) | 24% (inactive) | 93% (active) | 91.2% (active) | 8% (inactive) | 91% (active) | 86.3% (active) | 6% (inactive) | 89% (active) | 88.2% (active) | 17% (inactive) | 90% (active) | 84% (active)
O=C1C(CN2CCCCC2)CCCC1CN1CCCCC1 (configuration not stated) | 0% (inactive) | 25% (inactive) | 13.3% (inactive) and 4.85% (inactive) | 2% (inactive) | 44% (inactive) | -11.6% (inactive) and 24.8% (inactive) | 1% (inactive) | 29% (inactive) | 10.4% (inactive) and 31.3% (inactive) | -4% (inactive) | 6% (inactive) | -46.1% (inactive) and 41.2% (inactive) | -4% (inactive) | 20% (inactive) | -3.9% (inactive) and 59.3% (inactive) | -1% (inactive) | 29% (inactive) | 3.2% (inactive) and 10.4% (inactive)

— PubChem BioAssay (NCI)
